A selection: hits, their analogues and other compounds. The true share with any hit is near 8.1%.
PINK1 modulator: A Quantitative High throughput Screen to Identify Chemical Modulators of PINK1 Expression. 410,000 tested, 0.2% active. Potency, µM (titrated, usually from 76.6 µM), inactives show at the highest dose activation (PINK1 increase), hits mostly activators. PINK1 immunofluorescence, high-content cytometry, 24 h; active = well fitted activation curve with a large enough effect; inconclusive = small, poorly fitted or top-dose-only effect; cell line not stated here; note: % of control where 0% means no effect; nearly all actives have a fitted effect of over 65% in size
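Measures PINK1 amount and localization on or inside mitochondria by immunofluorescence. Stable cells get compounds at 5 concentrations for 24 hours before fixation and staining; CCCP controls included.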
Gal4-VP16 FLuc: VP16 counterscreen qHTS for inhibitors of ROR gamma transcriptional activity; Potency, µM (doses to about 53.6 µM), for the others: top-dose activity, negative = inhibition, most hits filed as inhibitors; AID 2546, 2010; 310,000 tested, 3.5% active; Drosophila S2 Gal4-VP16 UAS-luciferase, luminescence, 20 h;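 note: Gal4-VP16 expression switched on by copper sulfate through the metallothionein promoter; % is set by controls: 0 for no effect and ±100 for the full control effect; nearly all actives have a fitted effect of over 50% in size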
Sfp PPTase inh: qHTS Assay for Inhibitors of Bacillus subtilis Sfp phosphopantetheinyl transferase (PPTase); 4'-phosphopantetheinyl transferase ffp (Bacillus subtilis), Q9F4F7; Biochemical Sfp PPTase activity, qHTS; Potency, µM, inactives show largest response in the series, negative = inhibition, hits mostly inhibitors; 310,000 tested, 3.5% active;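 note: the enzyme is Sfp with the accession as filed and its product quenches rhodamine fluorescence; 0% = enzyme reaction without inhibitor and -100% = no enzyme wells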
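Buffer: 50 mM Hepes-Na pH 7.6, 10 mM MgCl2, 0.01% Nonidet P-40, 0.01% BSA. Enzyme 15 nM, pre-exposed to compound 15 min; substrates then added and fluorescence change tracked over 30 min.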
Epigenetic derep: Quantitative High-Throughput Screen for Regulators of Epigenetic Control. murine LDR cells, GFP reporter derepression, 30 h. Potency, µM (doses to about 53.9 µM), for the others: at the highest dose GFP activation, usual class: activators. 280,000 tested, 0.2% active. AID 1865, 2009; note: % of control where 0% means no effect; nearly all actives have a fitted effect of over 60% in size
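Derepression of a silenced CMV-GFP reporter in murine LDR cells is scored by enumerating GFP-positive cells with a laser-scanning microplate cytometer after 30 hours of treatment at 37 C.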
ClpP mod: qHTS Assay for Activators of ClpP; ATP-dependent Clp protease proteolytic subunit (Bacillus subtilis (strain 168)), P80244; purified B. subtilis ClpP, FRET peptide cleavage, 20 min; Potency, µM (highest dose often 57.5 µM), for the others: top-dose activity change, negative = active; 340,000 tested, 1.9% active; AID 651965, 2013; active = well fitted falling curve with a large enough effect; inconclusive = small, poorly fitted or top-dose-only effect; inactive = no such curve, though single readings can be large or run the other way; note: the source files actives as falling curves though it sought activators and does not explain the sign; nearly all actives have a fitted effect of over 65% in size
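Purified B. subtilis ClpP, 10 microg/mL final in Tris/HCl pH8 with KCl, BSA, glycerol and Tween-20, cleaved an Abz/nitrotyrosine-quenched decapeptide. Fluorescence (ex 320, em 430) was read at 0 and 20 min at room temperature. Delta was normalized to 5.8 microM ADEP and DMSO/no-enzyme controls.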
RORgamma inh: qHTS for inhibitors of ROR gamma transcriptional activity; Potency, µM (series often up to 53.6 µM), for the others: at the top dose activity change, negative = inhibition, most hits filed as inhibitors; 310,000 tested, 5.4% active; AID 2551, 2010; Drosophila S2 Gal4-RORgamma UAS-luciferase reporter, 20 h; note: % is set by controls: 0 for no effect and ±100 for the full control effect; nearly all actives have a fitted effect of over 60% in size
Target sequence (P51450 whole entry, looked up, the tested form may be a part): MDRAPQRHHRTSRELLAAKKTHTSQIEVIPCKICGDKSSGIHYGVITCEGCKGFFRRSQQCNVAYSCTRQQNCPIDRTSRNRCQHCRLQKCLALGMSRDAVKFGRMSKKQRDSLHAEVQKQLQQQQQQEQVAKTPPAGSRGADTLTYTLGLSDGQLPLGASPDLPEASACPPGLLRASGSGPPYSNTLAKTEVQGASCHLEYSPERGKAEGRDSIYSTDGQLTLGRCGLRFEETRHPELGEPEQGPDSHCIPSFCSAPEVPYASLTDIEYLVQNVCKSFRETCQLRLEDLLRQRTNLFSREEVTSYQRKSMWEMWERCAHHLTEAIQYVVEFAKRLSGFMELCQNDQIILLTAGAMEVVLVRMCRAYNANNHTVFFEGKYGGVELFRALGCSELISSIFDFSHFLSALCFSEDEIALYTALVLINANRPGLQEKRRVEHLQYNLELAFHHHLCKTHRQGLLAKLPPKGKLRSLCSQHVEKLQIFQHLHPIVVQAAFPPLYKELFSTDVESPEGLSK
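A Gal4/UAS one-hybrid system in insect cells: metallothionein-promoter Gal4–ROR gamma fusion plus Photinus luciferase reporter. Copper sulfate 700 uM final, 20 hr ambient incubation, luminescent detection after 10 min with reagent.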
* = called active by the depositor; ? = inconclusive; nt = no result given; ! = a repeat was not active; [ ] = remark or other dose. Unless noted, calls come from the whole dose curve; as a rule, active = well fitted curve in the direction sought with a large enough effect; inconclusive = small, poorly fitted or top-dose-only effect, or another doubt; inactive = no such curve, though single readings can be large; an effect the other way counts as inactive or inconclusive. Potency is the fitted concentration of half-maximal effect.

SMILES	PINK1 modulator	Gal4-VP16 FLuc	Sfp PPTase inh	Epigenetic derep	ClpP mod	RORgamma inh
Cc1cccnc1NC(=O)c1cccc(S(=O)(=O)N2CCCc3ccccc32)c1	5%	?	11%	nt	-5%	11µM*
Cc1cccc(C(=O)NNC(=O)c2cc3cc4ccccc4nc3s2)c1	4%	?	18%	1%	22µM*	?
O=C(O)/C=C/c1ccc2c(c1)S(=O)(=O)N(C1CCCC1)[C@H]2CC(=O)O	nt	nt	nt	nt	-1%	nt
Cc1oc2c(c1C(=O)O)C(=O)c1ccccc1C2=O	0%	?	?	1%	0%	?
N#Cc1c(NC(=O)CSc2ncn[nH]2)sc2c1CCCCC2	2%[38.3 µM]	0.16µM*	17%	-1%	1%	0.4µM*
CCOc1ccccc1CNC(=O)c1cc(-c2ccc(C)c(C)c2)nc2ccccc12	-1%	nt	nt	4%	4%	nt
Nc1ncnc2c1ncn2[C@@H]1O[C@H](C(=O)NC2CC2)[C@H](O)[C@H]1O	nt	nt	nt	0%	nt	nt
Cc1cnn(C(=S)NCC2CCCO2)c1 (centres undefined)	-1%	?	-25%	3%	-5%	14µM*
CN1CCN(C(=O)c2ccccc2NC(=O)c2ccccc2Br)CC1	3%	0%	17%	nt	1%	-10%
C[C@@H]1CC[C@H](O)/C=C/C(=O)O[C@H](C)CC[C@H](O)/C=C/C(=O)O1	1%	6.3µM*	4%	1%	-3%	?
CC(C)(C)c1cc(C(C)(C)C)cc(S(=O)(=O)CCc2ccccn2)c1	-3%[38.3 µM]	-19%	-3%	-1%	0%	11µM*
CC(=O)N1CCC(=NNC(=O)c2cc3ccccc3cc2O)CC1	0%	-10%	-4%	nt	0%	10µM*
CC1=C(/C=C/C(C)=C/C=C/C(C)=C/C(=O)O)C(C)(C)CCC1	4%	-4%	?	-1%	-1%	5µM*!
CCCn1c(-c2ccc(F)cc2)n[nH]c1=S	-4%[38.3 µM]	1%	-4%	4%	-5%	?
COC(=O)c1cc2oc(C)cc2n1CC(=O)N1CCCc2ccccc21	-3%	-1%	56µM*	0%	0%	6%
Cc1csc(CN(C)C(=O)c2sc3ncnc(NCC4CCCO4)c3c2C)n1 (centres undefined)	-1%	nt	nt	nt	nt	nt
CSc1ccc(-c2sc(Nc3ccccc3)n[n+]2-c2ccccc2)cc1	2%	-10%	?	nt	2%	-6%
COC(=O)Nc1cccn(Cc2c(Cl)cccc2Cl)c1=O	0%	-9%	3%	-1%	?	23%
COCC(=O)NCCNc1nc2ccc(C)cc2cc1C	0%	8%	5%	0%	28µM*	-20%
CN(C)c1ccnc2sc(C(=O)c3ccc(Br)cc3)c(N)c12	-2%	4%	-30%	2%	nt	42%
Cc1ccc(NC(=S)NCc2ccc(Cl)cc2)c(OC(F)F)c1	23%	5µM*	2%	nt	-1%	6.3µM*
Cc1ccccc1OCCC(=O)OCC(=O)Nc1ccc2[nH]c(=O)[nH]c2c1	-2%	nt	nt	nt	32µM*	nt
CC(C)Cn1c(SC(C)C(=O)Nc2ccc3c(c2)OCCO3)nc2ccccc2c1=O (centres undefined)	-1%[38.3 µM]	-20%	9%	-3%	-2%	13µM*
CCN(CC)c1ccc2cc(-c3nnc(-c4ccncc4)o3)c(=O)oc2c1	?	-2%	9%	0.56µM*	?	7%
COc1ccc(C(C)NC(=O)CN(c2cc(OC)ccc2OC)S(=O)(=O)c2ccccc2)cc1 (centres undefined)	2%	nt	nt	0%	-1%	nt
COc1cc(N2CCCC2)c(OC)cc1/C=C1/NC(=S)NC1=O	?	-4%	-23%	16µM*	-3%	15%
CN(/N=C/c1ccccc1O)C(=S)c1ccccc1	-1%	?	?	nt	1%	?
CCOC(=O)CSc1nc(-c2ccc(OC)cc2)ns1	2%	-26%	22µM*	-3%	-2%	10µM*

Screening data as filed in PubChem BioAssay.
